a7 integrin act = activators of alpha7 integrin expression for muscular dystrophy; alpha7betagal myoblasts, beta-gal FDG fluorescence, 48 h; Potency, µM (series often up to 38.3 µM), hits mostly activators; 0.064% of 350,000 active; note: nearly all actives have a fitted effect of over 60% in size
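Alpha7betagal+/- myoblasts (passage 13) were plated 16-24 hr, then exposed to compounds (1:260 dilution of DMSO stock) for 48 hours at 37C. After MPER lysis, β-galactosidase reporter activity was read as FDG fluorescence (ex 480/em 540) after 30 minutes.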
ERG Ets-DNA blk = blocks human ERG Ets domain binding to DNA. P11308. fluorescence polarization, His-ERG Ets domain / labelled DNA. Potency, µM (titrated, usually from 76.9 µM), usual class: inhibitors. 0.028% of 370,000 active. AID 624246; active = well fitted inhibition curve with a large enough effect in the polarisation, with a control signal flat; inconclusive = small, poorly fitted or top-dose-only effect, or effect the other way, or a change in a side signal; inactive = no such curve, though single readings can be large or run the other way; the % refers to the polarisation;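 note: polarization taken with two DNA probes labelled with fluorescein and Texas red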
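His-tagged ERG Ets domain (1 uM in the protein solution; 300mM KCl, 50mM Tris-HCl, 1mM EDTA, 1mM DTT, pH 7.5) received compound, then a probe mix of 5 nM fluorescein-DNA and 100nM Texas-615-DNA. Fluorescence polarization was read for both dyes.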
Giardia kill = kills Giardia lamblia. Giardia lamblia trophozoite viability. activity change, % at 7.66 µM, hits read low. 0.15% of 340,000 active; in the data active = activity change below about -80%; inconclusive = between about -30% and that limit;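 note: parasites exposed to compound for two days anaerobically before the ATP read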
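Killing of trophozoites was scored by loss of ATP luminescence after a 48 hrs anaerobic exposure to compounds at 37 deg C, using 100 cells per well.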
VP16 counter = inhibits Gal4-VP16 luciferase reporter, ROR gamma counter-screen. AID 2546. Potency, µM (highest dose often 53.6 µM), most hits filed as inhibitors. 3.5% of 310,000 active. Drosophila S2 Gal4-VP16 UAS-luciferase, luminescence, 20 h;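 note: Gal4-VP16 expression switched on by copper sulfate through the metallothionein promoter; nearly all actives have a fitted effect of over 50% in size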
RORg inh = blocks mouse ROR gamma transcriptional activity. Drosophila S2 Gal4-RORgamma UAS-luciferase reporter, 20 h. Potency, µM (doses to about 53.6 µM), most hits filed as inhibitors. 5.4% of 310,000 active. AID 2551; note: nearly all actives have a fitted effect of over 60% in size
Target sequence (P51450 whole entry, looked up, the tested form may be a part): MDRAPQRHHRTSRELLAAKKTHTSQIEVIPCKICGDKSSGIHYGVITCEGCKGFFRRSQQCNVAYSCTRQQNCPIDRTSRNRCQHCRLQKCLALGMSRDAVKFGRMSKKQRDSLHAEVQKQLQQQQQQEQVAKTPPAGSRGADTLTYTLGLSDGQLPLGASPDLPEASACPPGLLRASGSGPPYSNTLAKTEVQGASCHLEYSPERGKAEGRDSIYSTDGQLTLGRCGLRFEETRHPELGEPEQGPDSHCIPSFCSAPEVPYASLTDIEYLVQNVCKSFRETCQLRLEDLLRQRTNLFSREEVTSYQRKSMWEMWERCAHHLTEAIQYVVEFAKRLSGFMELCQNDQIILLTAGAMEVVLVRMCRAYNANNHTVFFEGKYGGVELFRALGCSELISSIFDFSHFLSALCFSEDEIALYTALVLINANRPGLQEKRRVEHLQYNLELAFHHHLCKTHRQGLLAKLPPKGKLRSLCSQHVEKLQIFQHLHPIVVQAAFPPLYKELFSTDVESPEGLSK
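Stable Schneider cell line, Gal4 DNA-binding domain fused to ROR gamma, UAS-luciferase. Cmpd 1 hr RT → CuSO4 700 uM final → 20 hr RT → luciferase reagent 10 min → luminescence.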
Large screens that a line does not name were inactive. The entries come from a sample that favours hits as a whole. Unless noted, calls come from the whole dose curve; as a rule, active = well fitted curve in the direction sought with a large enough effect; inconclusive = small, poorly fitted or top-dose-only effect, or another doubt; inactive = no such curve, though single readings can be large; an effect the other way counts as inactive or inconclusive.

O=C(O)c1cccc(NC(=S)NC(=O)c2ccncc2)c1	none
CC1C/C(=N\NC(=O)c2cccnc2)CC(C)(C)C1 (centres undefined)	none
CN(c1ccccc1)S(=O)(=O)c1cccc(C(=O)Nc2ncn[nH]2)c1	VP16 counter inconclusive, RORg inh 8.9µM
CCN(CC)S(=O)(=O)c1cccc(-c2n[nH]c(=S)n2Cc2ccccc2)c1	RORg inh inconclusive
N#CCCN(CCC#N)S(=O)(=O)c1ccc(C(=O)Nc2nnc(C3=COCCO3)o2)cc1	none
Cc1ccc(S(=O)(=O)n2nc(C)cc2C)cc1	none
O=C(N/N=C/c1cccs1)c1cc(-c2ccc(Cl)s2)[nH]n1	VP16 counter 7.94µM, RORg inh 10µM
COCCNC(=S)N1CCN(c2nc3ccccc3s2)CC1	VP16 counter 13µM
CCNCc1nc2cc(Cl)ccc2c(=O)[nH]1	VP16 counter 16µM, RORg inh 6.3µM
CCOC(=O)C(CC)/C(C)=N\NC(=O)c1ccccc1O (centres undefined)	VP16 counter 13µM, RORg inh 10µM
COC(=O)C[C@@H]1C[C@@H]2c3cc(NS(=O)(=O)c4ccc(F)cc4)ccc3O[C@@H]2[C@H](CO)O1	none (no result: ERG Ets-DNA blk, Giardia kill, VP16 counter, RORg inh)
CC1=CC(C)(C)NC(=S)N1c1ccc(Cl)cc1	none (no result: VP16 counter, RORg inh)
COc1ccccc1-c1nnc(NC(=O)c2ccc(S(=O)(=O)N(C)CC3CCCO3)cc2)o1 (centres undefined)	VP16 counter 1µM, RORg inh 0.71µM
CN(C)S(=O)(=O)c1ccc(C(=O)OCC(=O)Nc2sc3c(c2C#N)CCCCC3)cc1	ERG Ets-DNA blk inconclusive
c1ccc2nc(-c3ccc(N4CCOCC4)cc3)ccc2c1	Giardia kill inconclusive, VP16 counter 1.26µM, RORg inh 1.41µM
COc1cc(NS(=O)(=O)c2ccc(C)cc2)c2ncccc2c1	VP16 counter 0.79µM, RORg inh 1µM
CC(C)COc1cccc(C(=O)NC(=S)Nc2cccc(NC(=O)c3ccccc3Cl)c2)c1	VP16 counter 5.6µM, RORg inh 6.3µM
Cn1nc(C(=O)N2CCN(c3ccccn3)CC2)c2ccccc2c1=O	none (no result: VP16 counter, RORg inh)
Cc1cc(Br)ccc1NC(=O)c1coc(=O)c2ccccc12	none (no result: a7 integrin act, Giardia kill, VP16 counter, RORg inh)
O=C(N/N=C\c1ccncc1)c1ccccc1O	VP16 counter inconclusive, RORg inh 11µM
Cc1cccc(NC(=S)c2nc3ccccc3s2)c1	VP16 counter 5.01µM, RORg inh 1.12µM
CC(C)n1c(CSCc2ccc(Cl)cc2Cl)n[nH]c1=S	a7 integrin act inconclusive, VP16 counter 3.2µM, RORg inh 1.4µM
COc1ccccc1-n1c(-c2cn(C)nc2C)n[nH]c1=S	none (no result: ERG Ets-DNA blk)
CC(=O)NNC(=O)c1[nH]c2ccc(Cl)cc2c1-c1ccccc1	none
COc1ccc(C(=O)c2no[n+]([O-])c2C(=O)c2ccc(OC)cc2)cc1	VP16 counter inconclusive, RORg inh inconclusive
Cc1cc(OCC(=O)NCCO)ccc1Cl	none
COc1ccccc1-c1c(C)nn2c(N3CCCCCC3)cc(C)nc12	VP16 counter 20µM, RORg inh 16µM
Cc1cccc(NC(=S)NC(NC(=O)OCc2ccccc2)C(Cl)(Cl)Cl)c1 (centres undefined)	VP16 counter inconclusive, RORg inh 11.2µM (no result: ERG Ets-DNA blk)
CCOC(=O)C[C@H]1c2ccc(C(F)(F)F)cc2S(=O)(=O)N1C(C)C	none (no result: VP16 counter, RORg inh)
COc1ccc(CCN(C)CCCOc2ccc(S(=O)(=O)c3[nH]c4ccccc4c3C(C)C)cc2)cc1OC	VP16 counter 17.8µM, RORg inh 14.1µM (no result: a7 integrin act, ERG Ets-DNA blk, Giardia kill)
CC(C1CC2CCC1C2)n1c(-c2cccs2)n[nH]c1=S (centres undefined)	VP16 counter inconclusive, RORg inh 0.79µM
O=C1/C(=C/c2ccccn2)COc2ccccc21	a7 integrin act inconclusive
CCC(CNc1cc(OC)cc2cccnc12)NC1CCCCC1 (centres undefined)	VP16 counter inconclusive, RORg inh 16µM
O=C1C2CCCN2C(c2ccccc2)N1c1nccs1 (centres undefined)	RORg inh 5.62µM
CCn1c(=S)[nH]c2cc(S(=O)(=O)N3CCCCC3)ccc21	VP16 counter inconclusive, RORg inh 10µM (no result: ERG Ets-DNA blk)
COc1ccc(N/C=C\C(=O)c2ccc3ccccc3c2)cc1	none
COc1ccccc1C(CNC(=O)c1ccc(S(=O)(=O)N2CCCCC2)cc1)N(C)C (centres undefined)	Giardia kill inconclusive (no result: VP16 counter, RORg inh)
Cc1ccc2nc(N/N=C/c3ccccc3C#N)nc(-c3ccccc3)c2c1	VP16 counter inconclusive, RORg inh 11µM
CC1CCCC(C)N1/N=C/c1ccc(N(C)C)cc1 (centres undefined)	RORg inh inconclusive
OC(c1ccccc1)(c1ccccc1)C1CCN(C(=S)NCCc2ccccc2)CC1	VP16 counter inconclusive, RORg inh 12.6µM
C=CCNc1cc(C(F)(F)F)nc(-c2ccccn2)n1	VP16 counter 7.1µM, RORg inh 1.6µM
COc1ccccc1-c1n[nH]c(=S)n1Cc1ccccc1	VP16 counter inconclusive, RORg inh inconclusive
CC(C)(C)n1nnnc1C(c1ccc(C(F)(F)F)cc1)N(Cc1ccccc1)Cc1ccco1 (centres undefined)	VP16 counter 3.98µM, RORg inh 6.31µM
Cc1ccc(OCCNS(=O)(=O)c2ccc(N3CCCC3=O)cc2)cc1	VP16 counter 12.6µM, RORg inh inconclusive
Cc1cc(C)cc(NC(=O)c2cc(CN3CCCC3)on2)c1	none (no result: a7 integrin act, Giardia kill, VP16 counter, RORg inh)
Cc1cc(C)cc(CC(Cc2nc3ccccc3[nH]2)c2nc3ccccc3[nH]2)c1 (centres undefined)	ERG Ets-DNA blk inconclusive, VP16 counter 11µM, RORg inh 11µM
O=C(NCCCc1ccccc1)Nc1ccccc1	none
COc1ccc2nc(SCC(=O)C(C)(C)C)[nH]c2c1	none
COc1ccc(N/C=C/C(=O)c2ccccc2)cc1	a7 integrin act inconclusive, VP16 counter 10µM, RORg inh 7.9µM
CC(C)C[C@H](NC(=O)c1nc[nH]c1C(=O)N1CCN(c2ccccc2)CC1)C(=O)OCc1ccccc1	VP16 counter inconclusive, RORg inh 5µM
C/C(=C1/C(=O)N(c2ccc([N+](=O)[O-])cc2)N=C1c1ccccc1)N(C)C	VP16 counter 14µM, RORg inh inconclusive (no result: a7 integrin act, ERG Ets-DNA blk, Giardia kill)
Cc1ccccc1/C=C/C1=NCCN1	none (no result: a7 integrin act, VP16 counter, RORg inh)
O=C(NCc1ccco1)C(c1cccs1)N(C(=O)C1COc2ccccc2O1)c1cccc(O)c1 (centres undefined)	none
Cc1ccsc1/C=N/Nc1nc(Cl)c(Cl)cc1Cl	none
O=c1c2c3c(sc2n2c(=S)[nH]nc2n1-c1ccccc1)CCC3	none
COc1ccc(-c2oc3ccc(C)cc3c(=O)c2O)cc1OC	VP16 counter inconclusive, RORg inh 5µM (no result: a7 integrin act, ERG Ets-DNA blk, Giardia kill)
CCCc1nn2c(=O)cc(COC(=O)c3ccc4c(c3)OCO4)nc2s1	none (no result: a7 integrin act, Giardia kill, VP16 counter, RORg inh)
COc1ccc(S(=O)(=O)N2CCCC(C(=O)Nc3cccc(C(C)=O)c3)C2)cc1 (centres undefined)	VP16 counter 4.5µM, RORg inh inconclusive
Cc1ccc2[nH]c(C)c(CC(=O)NCc3ccccc3)c2c1	none
Cc1cccc(C(=O)Nc2nc3nc(-c4ccccc4)cc(=O)n3[nH]2)c1	none (no result: a7 integrin act, Giardia kill, VP16 counter, RORg inh)
N#CC1(NC(=O)Cn2ncc(Cl)c(Cl)c2=O)CCCCC1	none (no result: VP16 counter, RORg inh)
COc1ccc(NC(=S)Nc2ccc(OCc3ccccc3)cc2)c(OC)c1	VP16 counter 7.1µM, RORg inh 7.1µM
COc1ccc(-c2nc3ccccc3c(=O)n2O)cc1	VP16 counter inconclusive, RORg inh 13µM
